Data as given in PubChem BioAssay (EPA / NIEHS).
Where a structure was tested more than once in an assay, its records may differ in their call. The source made the active and inactive calls. The calls were made as follows: active = hit-call score of the fitted dose curve at least 0.9, where 1 is the maximum; inactive = score below 0.9.

Experiments:
Settings in all cases: mRNA level, 48 h; actives raise or lower the signal
[1] = read-out: JUN Transcription Factor, JUN (gene 3725); test: LTEA_HepaRG_JUN: Life Technologies and Expression Analysis (LTEA) Assay for JUN Transcription Factor using HepaRG (AID 2283513)
In short: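 Differentiated HepaRG cells were exposed to chemicals for 48 h in serum-free induction medium, 8 concentrations from 100 uM in half-log steps, 0.5% DMSO vehicle, in duplicate. JUN mRNA was quantified by TaqMan qRT-PCR, normalized to ACTB, GAPDH, POLR2A.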

[2] = read-out: Lipase C (LIPC), LIPC (gene 3990); test: LTEA_HepaRG_LIPC: Life Technologies and Expression Analysis (LTEA) Assay for Lipase C (LIPC) using HepaRG (AID 2283514)
In short: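 Differentiated human HepaRG cells in serum-free induction medium were exposed in duplicate for 48 h to eight concentrations (top 100 uM, half-log steps, 0.5% DMSO). LIPC mRNA was quantified by TaqMan qRT-PCR, normalized to ACTB, GAPDH and POLR2A, with bidirectional fitting versus DMSO.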

[3] = read-out: MicroRNA 122 (MIR122), gene 406906; test: LTEA_HepaRG_MIR122: Life Technologies and Expression Analysis (LTEA) Assay for MicroRNA 122 (MIR122) using HepaRG (AID 2283516); also: the transcript read is the microRNA miR-122
In short: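 Differentiated human HepaRG cells were exposed 48 h in serum-free induction medium to eight half-log concentrations (top 100 uM, 0.5% DMSO). Transcript level was measured by TaqMan qRT-PCR, normalized to ACTB, GAPDH and POLR2A, and fitted bidirectionally versus DMSO.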

[4] = read-out: matrix metalloproteinase-10 (MMP10), MMP10 (gene 4319); test: LTEA_HepaRG_MMP10: Life Technologies and Expression Analysis (LTEA) Assay for matrix metalloproteinase-10 (MMP10) using HepaRG (AID 2283517)
In short: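 HepaRG, collagen I, ~100,000 cells/well; serum-free induction medium; 48 h exposure, duplicate, 8-pt half-log to 100 uM, 0.5% DMSO. Readout: TaqMan qRT-PCR, normalized to ACTB/GAPDH/POLR2A; bidirectional fit vs DMSO.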

MYC, MYC (gene 4609) = test: LTEA_HepaRG_MYC: Life Technologies and Expression Analysis (LTEA) Assay for MYC using HepaRG (AID 2283518)
In short: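 Differentiated human HepaRG cells, plated 48 h then switched to serum-free induction medium, were exposed in duplicate for 48 h to 8-point half-log series up to 100 uM in 0.5% DMSO. MYC mRNA measured by qRT-PCR, normalized to ACTB/GAPDH/POLR2A.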

[5] = read-out: matrix metalloproteinase-3 (MMP3), MMP3 (gene 4314); test: LTEA_HepaRG_MMP3: Life Technologies and Expression Analysis (LTEA) Assay for matrix metalloproteinase-3 (MMP3) using HepaRG (AID 2283519)
In short: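 Differentiated human HepaRG cells, plated 48 h on collagen I, were exposed in duplicate for 48 h in serum-free induction medium to eight half-log concentrations up to 100 uM in 0.5% DMSO. MMP3 mRNA was quantified by TaqMan qRT-PCR, normalised to ACTB, GAPDH and POLR2A.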

[6] = read-out: Paternally Expressed 10 (PEG10), PEG10 (gene 23089); test: LTEA_HepaRG_PEG10: Life Technologies and Expression Analysis (LTEA) Assay for Paternally Expressed 10 (PEG10) using HepaRG (AID 2283520)
In short: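 Differentiated HepaRG cells, plated 48 h then switched to serum-free induction medium, were exposed in duplicate for 48 h to eight half-log concentrations topping at 100 uM in 0.5% DMSO. PEG10 mRNA was quantified by TaqMan qRT-PCR, normalised to ACTB, GAPDH and POLR2A.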

[7] = read-out: Nuclear factor NF-kappa-B p105 subunit (Homo sapiens) (UniProt P19838); test: LTEA_HepaRG_NFKB1: Life Technologies and Expression Analysis (LTEA) Assay for Nuclear Factor Kappa B Subunit 1 (NFKB1) using HepaRG (AID 2283521)
In short: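 NFKB1 transcript was measured by TaqMan qRT-PCR on Fluidigm arrays, normalised to three housekeeping genes and fitted in both directions against 0.5% DMSO. HepaRG cells were dosed in duplicate for 48 h in serum-free induction medium, eight half-log steps from 100 uM.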

[8] = read-out: Protein phosphatase 2A (PPP2R4), PTPA (gene 5524); test: LTEA_HepaRG_PPP2R4: Life Technologies and Expression Analysis (LTEA) Assay for Protein phosphatase 2A (PPP2R4) using HepaRG (AID 2283522)
In short: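 Differentiated HepaRG cells in serum-free induction medium were exposed in duplicate for 48 h to eight concentrations, top 100 uM with half-log dilutions, in 0.5% DMSO. PPP2R4 mRNA was quantified by TaqMan qRT-PCR, normalized to ACTB, GAPDH and POLR2A.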

[9] = read-out: Lipoprotein lipase (LPL), LPL (gene 4023); test: LTEA_HepaRG_LPL: Life Technologies and Expression Analysis (LTEA) Assay for Lipoprotein lipase (LPL) using HepaRG (AID 2283515)
In short: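 Differentiated human HepaRG cells in serum-free induction medium were exposed in duplicate for 48 h to eight half-log concentrations (top 100 uM) in 0.5% DMSO. LPL mRNA was quantified by TaqMan qRT-PCR, normalized to ACTB, GAPDH and POLR2A.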

Measured: AC50

Sequence of Nuclear factor NF-kappa-B p105 subunit (Homo sapiens) (P19838 whole entry, looked up): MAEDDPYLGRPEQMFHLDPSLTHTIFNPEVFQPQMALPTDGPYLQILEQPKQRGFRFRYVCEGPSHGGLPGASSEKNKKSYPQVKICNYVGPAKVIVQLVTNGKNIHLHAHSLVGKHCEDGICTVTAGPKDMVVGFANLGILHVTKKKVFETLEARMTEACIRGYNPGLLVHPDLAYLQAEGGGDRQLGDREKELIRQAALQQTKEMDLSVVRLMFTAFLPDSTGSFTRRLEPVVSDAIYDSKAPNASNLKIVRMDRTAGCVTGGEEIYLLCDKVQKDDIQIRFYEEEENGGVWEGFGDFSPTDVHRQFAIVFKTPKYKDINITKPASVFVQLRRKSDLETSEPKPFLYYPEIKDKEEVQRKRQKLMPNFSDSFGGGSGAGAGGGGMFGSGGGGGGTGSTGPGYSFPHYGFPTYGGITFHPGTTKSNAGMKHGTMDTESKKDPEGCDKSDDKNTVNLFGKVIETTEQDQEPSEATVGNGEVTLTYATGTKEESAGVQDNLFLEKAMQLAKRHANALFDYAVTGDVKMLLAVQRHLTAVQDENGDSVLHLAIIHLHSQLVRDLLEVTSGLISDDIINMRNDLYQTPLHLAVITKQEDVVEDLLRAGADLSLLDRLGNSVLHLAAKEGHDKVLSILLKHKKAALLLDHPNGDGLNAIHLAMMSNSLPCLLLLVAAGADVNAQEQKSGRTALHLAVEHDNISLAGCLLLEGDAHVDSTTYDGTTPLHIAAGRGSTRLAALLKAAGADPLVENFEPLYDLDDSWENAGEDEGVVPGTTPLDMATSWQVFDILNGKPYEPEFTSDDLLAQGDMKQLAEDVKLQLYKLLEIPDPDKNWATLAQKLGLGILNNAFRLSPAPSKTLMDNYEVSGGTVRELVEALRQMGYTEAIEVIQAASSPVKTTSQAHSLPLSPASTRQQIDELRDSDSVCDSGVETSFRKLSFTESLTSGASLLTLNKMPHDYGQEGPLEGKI

CCCCOC(=O)C(C)Oc1ccc(Oc2ccc(C(F)(F)F)cn2)cc1 (configuration not stated)
not listed: [9]
inactive: all other assays above

CCCCCOC(=O)COc1cc(N2C(=O)C3=C(CCCC3)C2=O)c(F)cc1Cl
not listed: [7]
inactive: all other assays above

CCCCOC(=O)[C@@H](C)Oc1ccc(Oc2ccc(C(F)(F)F)cn2)cc1
active: [6] 5.38 µM
inactive: all other assays above

O=C(O)C1(C(=O)Nc2ccc(Cl)cc2Cl)CC1
inactive: [1] | [4] | MYC, MYC (gene 4609)
active: [2] 76.2 µM | [3] 50 µM | [5] 50 µM | [6] 39.8 µM | [7] 22.9 µM | [8] 61.9 µM

O=C(c1ccccc1)C1CCCCC1
not listed: [9]
inactive: all other assays above

C[C@]12C[C@H](O)[C@H]3[C@@H](CCC4=CC(=O)CC[C@@]43C)[C@@H]1CC[C@@H]2C(=O)CO
not listed: [9]
inactive: all other assays above

CCC(C)OC(=O)N1CCCCC1CCO (configuration not stated)
inactive: all assays above

C[C@]12CC[C@@H]3c4ccc(O)cc4C[C@@H](CCCCCCCCCS(=O)CCCC(F)(F)C(F)(F)F)[C@H]3[C@@H]1CC[C@@H]2O (some centres not stated)
active: [1] 0.0859 µM | [2] 50 µM | [3] 28.7 µM | [4] 0.116 µM | MYC, MYC (gene 4609) 0.0578 µM | [5] 0.084 µM | [6] 5.19 µM | [7] 0.0508 µM | [8] 0.0315 µM

CC1(C)C(C=C(Cl)Cl)C1C(=O)OCc1cccc(Oc2ccccc2)c1 (configuration not stated)
not listed: [7]
inactive: all other assays above

CCN(Cc1c(F)cccc1Cl)c1c([N+](=O)[O-])cc(C(F)(F)F)cc1[N+](=O)[O-]
active: [2] 50 µM | MYC, MYC (gene 4609) 50 µM | [6] 15.2 µM
inactive: all other assays above

CC(C)(c1ccc(O)cc1)c1ccc(O)cc1
active: MYC, MYC (gene 4609) 9.92 µM
inactive: [1] | [2] | [3] | [4] | MYC, MYC (gene 4609) | [5] | [6] | [7] | [8]

C=CCOC(Cn1ccnc1)c1ccc(Cl)cc1Cl (configuration not stated)
active: [1] 75.5 µM | [2] 33 µM | [9] 13.7 µM | [3] 20.5 µM | [4] 34.4 µM | MYC, MYC (gene 4609) 36 µM | [5] 75.2 µM | [6] 28.4 µM | [8] 87.5 µM
